Laboratory results reported in PubChem BioAssay (Tox21).
Values without a mark were called inactive. Entries that show only a call come without a potency. Active and inactive are the calls of the source. Calls follow the shape of the dose curve; as a rule, active = well fitted activation curve with a large enough effect in the repeat runs; inconclusive = weak or mixed curves; inactive = flat fitted curve, though single readings scatter.

Experiment: A CellTox Green Cytotoxicity Assay to monitor cytotoxicity in HEK293 cells - 0 hour (AID 1224869); also: nearly all actives have a fitted effect of over 50% in size
Details: CellTox Green fluorescence; series mostly up to 76.8 µM
From the text: National Center for Advancing Translational Sciences [NCATS]
NIH Chemical Genomics Center [NCGC]
U.S. Environmental Protection Agency [EPA]
National Institutes of Environmental Health Sciences [NIEHS]
National Toxicology Program [NTP]
Cell-based models are critical for drug discovery. Determining the natural cytotoxic effects resulting from test compounds is an essential research activity. A CellTox Green Cytotoxicity Assay to monitor cytotoxicity in real time of continues cell culture during 40 hours of the compound treatment was used to screen Tox21 10K library compounds in Hek293 cells. CellTox Green Cytotoxicity Assay is a nonlytic, homogeneous, biofluorescent method to measure cytotoxicity in cell culture after experimental manipulation. The assay system uses a proprietary asymmetric cyanine dye that is excluded from viable cells but preferentially stains the dead cell's DNA. […] Viable cells produce no appreciable increases in fluorescence. Therefore, the fluorescence signal produced by the binding interaction with dead cell DNA is proportional to cytotoxicity.
The mixture of Hek293 cell suspension and reagents were dispensed at 600cells/6 ul/well in 1536-well tissue culture treated black solid bottom plates using a Multidrop dispenser. After the assay plates were incubated at a 37 C/5% CO2 incubator for 5 hours, 23 nL of compounds dissolved in DMSO, positive and negative controls was transferred to the assay plate by a pintool work station. The plates were incubated at 37 C for 40 hours. The fluorescence intensity were measured at 0h, 8h, 16h, 24h, 32h and 40h time points using ViewLux plate reader during compound treatment.
Potency is read from the fitted curve at half-maximal effect.

| Compound | Potency | cytotoxicity |
| --- | --- | --- |
| C=CCCC(=O)/C=C/C1C(C)=CCCC1(C)C (stereo not given) | inactive |  |
| O=C(O)CN(CCN(CC(=O)O)CC(=O)O)CC(=O)O | 1.96 µM (active) |  |
| CCC(C)(CCC(C)C)C(=O)[O][Sn]([CH3])([CH3])[O]C(=O)C(C)(CC)CCC(C)C (stereo not given) | inactive |  |
| CNc1ccc([N+](=O)[O-])cc1 | inactive |  |
| Cc1ccc(C)cc1 | inactive |  |
| CN(C)C(=O)COC(=O)Cc1ccc(OC(=O)c2ccc(N=C(N)N)cc2)cc1 | inactive |  |
| CCCC1CCC(=O)CC1 | inactive |  |
| CC1(C)CC(O)CC(C)(C)N1 | inactive |  |
| CC(CCc1ccccc1)NCC(O)c1ccc(O)c(C(N)=O)c1 (stereo not given) | inactive |  |
| CCC(=O)OC(=O)CC | inactive |  |
| C=Cc1cccc(C)c1 | inactive |  |
| CCCCCCCCCCCCOCCOCCOCCOCCOCCOCCOCCOCCOCCO | inactive |  |
| OC12N=C(c3ccccc3)SC1Cc1cc(Cl)ccc12 (stereo not given) | inactive |  |
| COc1ccc(NC(=O)CC(C)=O)cc1 | inactive |  |
| S=c1nccc[nH]1 | inactive |  |
| CC(CO)Oc1ccccc1 (stereo not given) | inactive |  |
| COc1c(C)c2c(c(O)c1C/C=C(\C)CCC(=O)OCCN1CCOCC1)C(=O)OC2 | inactive |  |
| C#CC1(O)CC[C@H]2[C@@H]3CCC4=CCCC[C@@H]4[C@H]3CC[C@@]21C (stereo not given in full) | inactive |  |
| CC(=O)Oc1cc2c(s1)CCN(C(C(=O)C1CC1)c1ccccc1F)C2 (stereo not given) | inactive |  |
| COC(=O)c1ccccc1OC | inactive |  |

| Compound | Potency | cytotoxicity |
| --- | --- | --- |
| C=Cc1ccccc1C=C | inactive |  |
| COc1cccc(OC)c1C(=O)O | inactive |  |
| CCC(CC)(CC(=O)Nc1cccc(/C=C/c2nc(C3CCC3)cs2)c1)C(=O)O | inactive |  |
| NC[C@H]1O[C@H](O[C@H]2[C@H](O[C@@H]3O[C@H](CO)[C@@H](O)[C@H]3O)C(O)[C@H](N)C[C@@H]2N)[C@H](N)[C@@H](O)[C@@H]1O (stereo not given in full) |  | -7.77% [at 6.97 µM] |
| O=C(/C=C/c1ccc(O)c(O)c1)O[C@@H](C(=O)O)[C@@H](OC(=O)/C=C/c1ccc(O)c(O)c1)C(=O)O | inactive |  |
| [Cl][Pt-2]([Cl])([Cl])[Cl] | inactive |  |
| NC(=S)NC(N)=S | inactive |  |
| O=[N+]([O-])c1cccc(C(F)(F)F)c1 | inactive |  |
| CCCCCCCCCCC[C@@H](C[C@@H]1OC(=O)[C@H]1CCCCCC)OC(=O)[C@H](CC(C)C)NC=O | inactive |  |
| Nc1ccc(NCCO)c([N+](=O)[O-])c1 | inactive |  |
| C[C@@H](O)[C@H](N)C(=O)O |  | -4.33% [at 15.8 µM] |
| C#C[C@]1(O)CC[C@H]2[C@@H]3[C@H](C)CC4=C(CCC(=O)C4)[C@H]3CC[C@@]21C | inactive |  |
| OC/C=C/CO | inactive |  |
| Nc1cc(Cl)c(O)c(Cl)c1 | inactive |  |
| O=C1CCc2ccc(OCCCCN3CCN(c4cccc(Cl)c4Cl)CC3)cc2N1 | inactive |  |
| O=C1OC2(c3ccc(O)cc3Oc3cc(O)ccc32)c2ccc(N=C=S)cc21 | 22.3 µM (active) |  |
| CCn1c2ccccc2c2cc([N+](=O)[O-])ccc21 | inactive |  |
| COc1ccc(-c2coc3cc(O)ccc3c2=O)cc1 | inactive |  |
| Cc1cc(=O)oc2cc(O)cc(O)c12 | inactive |  |
| OC1CCCc2ccccc21 (stereo not given) | inactive |  |
